# Only some compounds are listed: those with a hit (about 3.2% of all), similar ones and a draw of the others.
# Tau fibril ThT: inhibitors of human tau fibril formation, thioflavin T binding; 270,000 compounds, 2.1% hits; recombinant tau K18 P301L, heparin-induced fibrillization, ThT fluorescence; Potency, µM (highest dose often 57.4 µM), for inactives: top-dose activity, negative = inhibition, actives largely listed as inhibitors; note: nearly all actives have a fitted effect of over 55% in size
# Target sequence (P10636 561-689 P618L limits assumed): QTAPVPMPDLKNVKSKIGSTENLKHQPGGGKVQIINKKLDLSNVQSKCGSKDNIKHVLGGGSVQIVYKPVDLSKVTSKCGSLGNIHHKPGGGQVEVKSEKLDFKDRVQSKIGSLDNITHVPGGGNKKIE
#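 Heparin-induced (20 uM) aggregation of recombinant human K18 P301L tau, 15 uM unlabeled with 0.24 uM labeled, pH 7 acetate buffer, 6 hr at 37 C with compound. Fibrils quantified by 30 uM ThT fluorescence after 1 hr ambient incubation.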
# TexasRed fluor: alters Texas Red total fluorescence, flagging assay interference; TRb/SRC2 Texas Red total fluorescence interference; Potency, µM (titrated, usually from 106 µM), inactives show at the highest dose fluorescence change, negative = quenching; 280,000 compounds, 0.29% hits; active = well fitted curve in either direction with a large enough effect; inconclusive = small, poorly fitted or top-dose-only effect
#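 Human TRb ligand-binding domain at 0.6 uM with 20 nM Texas Red SRC2 peptide in Tris buffer containing 1 uM T3 and 5% DMSO, incubated with compound 5 h at ambient temperature. Total fluorescence (555/632 nm) calculated as parallel + 2 × perpendicular.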
# Tau fluor cs: counter-screen for tau fibril formation inhibitors; tau K18 P301L (four-repeat tau fragment) Alexa594 fluorescence, heparin fibrillization; 280,000 compounds, 0.93% hits; Potency, µM (top dose mostly 57.7 µM), for the others: at the top dose activity change, negative = decrease; AID 1463; note: nearly all actives have a fitted effect of over 55% in size
#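 Human K18 P301L tau (15 uM unlabeled plus 0.24 uM Alexa 594-labeled, final) in 100 mM sodium acetate pH 7 was mixed with compound and 20 uM heparin and incubated 6 hr at 37 C.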
# Tau fibril FP: tau fibrillization inhibition (FP); P10636; K18 P301L tau heparin fibrillization, Alexa594 FP, 6 h; 280,000 compounds, 0.39% hits; Potency, µM (highest dose often 57.7 µM), inactives show top-dose activity, negative = inhibition, most hits filed as inhibitors; note: nearly all actives have a fitted effect of over 55% in size
#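 Steps: dispense K18 P301L tau (15 uM plus 0.24 uM Alexa 594 tracer, final) in pH 7 sodium acetate; add compound; add heparin (20 uM final); incubate 6 hr, 37 C; add ThT (30 uM final); after 1 hr ambient, read FP.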
# GoLoco inh red: RGS12 GoLoco-Gai1 interaction inhibition; P63096; Gai1:RGS12 GoLoco peptide FP, rhodamine, 10 min; Potency, µM (highest dose often 61.6 µM), without a hit: at the highest dose activity, negative = inhibition, usual class: inhibitors; 230,000 compounds, 0.44% hits; AID 880; active = well fitted inhibition curve with a large enough effect, not every such curve was filed as active; inactive = no such curve, though single readings can be large or run the other way; note: nearly all actives have a fitted effect of over 30% in size
# Target sequence (P63096 whole entry, looked up): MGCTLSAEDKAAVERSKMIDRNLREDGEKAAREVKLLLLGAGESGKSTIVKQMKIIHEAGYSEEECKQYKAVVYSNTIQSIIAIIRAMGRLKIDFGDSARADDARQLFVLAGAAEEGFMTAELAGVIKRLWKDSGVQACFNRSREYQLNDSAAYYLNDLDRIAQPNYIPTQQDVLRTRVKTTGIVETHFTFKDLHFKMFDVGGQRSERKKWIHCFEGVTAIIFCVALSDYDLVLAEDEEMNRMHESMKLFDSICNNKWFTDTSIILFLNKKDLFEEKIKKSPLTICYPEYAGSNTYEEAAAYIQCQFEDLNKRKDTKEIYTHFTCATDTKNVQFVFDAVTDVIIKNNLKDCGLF
# TRb-SRC2 inh: disrupts binding of human TR beta to SRC2; Potency, µM (top dose mostly 106 µM), for inactives: at the top dose activity change, negative = inhibition, usual class: inhibitors; TRbeta-SRC2 peptide binding, fluorescence polarization; receptor liganded with 1 µM T3; AID 1469; 280,000 compounds, 0.065% hits; P10828;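 note: plate controls were bound peptide for no effect and peptide without receptor for full effect; nearly all actives have a fitted effect of over 50% in size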
#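 Quantitative HTS by FP: 0.6 uM TRb LBD, 20 nM labeled SRC2 20-mer, 1 uM T3, 5% DMSO; 5 hr ambient incubation; % activity per concentration and potencies from concentration series.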
# * marks the source's active call; other numbers are inactive results; ? = inconclusive; nt = no result shown; [ ] = remark or other dose. Unless noted, calls come from the whole dose curve; as a rule, active = well fitted curve in the direction sought with a large enough effect; inconclusive = small, poorly fitted or top-dose-only effect, or another doubt; inactive = no such curve, though single readings can be large; an effect the other way counts as inactive or inconclusive. Unless noted, % is set by controls: 0 for no effect and ±100 for the full control effect; potency is the fitted concentration of half-maximal effect.
SMILES,Tau fibril ThT,TexasRed fluor,Tau fluor cs,Tau fibril FP,GoLoco inh red,TRb-SRC2 inh
CCc1cc(/C(Cc2ccc3ccccc3n2)=N\O)c(O)cc1O,-13.9%,-6.6%,22.4µM*[quencher],-9.2%,16.4%,8.1%
O=C1NN(c2ccccc2)C(=O)/C1=C/c1ccc(Sc2ccc(Cl)cc2)o1,11.2µM*,-1.2%,?,-16.6%,5.0%,2.0%
CCOc1cc(S(=O)(=O)NCCc2c(C)[nH]c3ccc(C)cc23)ccc1Br,?,2.7%,3.55µM*[quencher],15.4%,nt,-1.3%
OC[C@@H](O)C(O)[C@H](O)[C@H](O)CO (stereo partly specified),nt,3.7%,nt,nt,nt,-2.3%
C=CCC1(O)CCOc2ccccc21 (stereo unspecified),7.8%,-1.3%,7.4%,5.6%,2.1%,-5.6%
COc1ccc(OC)c(NC(=O)CN2C(=O)c3ccccc3Sc3ccc(C(=O)N4CCCC4)cc32)c1,-17.2%,794µM*[quencher],-7.3%,-0.2%,nt,-20.2%
Cc1ccc(Nc2c([N+](=O)[O-])ccc3c2=NC2(CCCCC2)N=3)cc1,15.8µM*,-2.7%,?,-11.5%,-47.4%,-10.9%
Cc1ccc(-n2[nH]c(C)c(/C=N/Nc3ccc([N+](=O)[O-])cc3[N+](=O)[O-])c2=O)cc1C,2.24µM*,-4.9%,4.47µM*[quencher],20µM*,0.9%,-5.7%
O=c1n(Cc2cc3c(cc2Cl)OCO3)c(=O)n2n1CC[C@H]1/C(=N\OCc3ccccc3)[C@H]3O[C@@H]3[C@@H](O)[C@@H]12,-10.6%[11.5 µM],-2.0%[11.2 µM],-8.2%[11.6 µM],-4.3%[11.6 µM],nt,0.9%[11.2 µM]
Cc1cc(/C=N/Nc2ccc([N+](=O)[O-])cn2)c(C)n1-c1ccccc1,3.55µM*,-2.3%,?,8.0%,21.3%,-8.3%
O=S(=O)(O)c1ccc2c(N=Nc3c(O)ccc4ccccc34)cccc2c1,nt,nt,nt,nt,44.4%[14.2 µM],nt
CC(=O)OC[C@@H]1O[C@H](CCON=C(C)C)C=C[C@@H]1OC(C)=O,?,1.1%[11.2 µM],?,-3.9%[11.6 µM],nt,0.8%[11.2 µM]
Cc1nnc(C)n1N1C(=O)c2cccc3cccc(c23)C1=O,5.3%,-3.0%,-1.2%,-4.5%,8.5%,6.9%
CC1(C)CC(NCCCCCCNC2CC(C)(C)NC(C)(C)C2)CC(C)(C)N1,nt,1.4%[201 µM],nt,nt,nt,5.7%[201 µM]
CC(=O)c1ccc(N2CCC(c3cc(-c4ccc(Cl)cc4)n[nH]3)CC2)c([N+](=O)[O-])c1,4.47µM*,-1.8%,?,?,5.3%,6.5%
C[C@H]1/C=C\CC(=O)NCc2cccc(c2)CNC(=O)N[C@H]1c1ccccc1,-1.9%,-0.6%,-1.5%,-0.9%,1.1%,8.5%
CC12CCC=CC1C(c1cccc([N+](=O)[O-])c1)N(Cc1ccccc1)C2=O (stereo unspecified),nt,-2.8%,nt,nt,nt,1.6%
CN(C)c1ccc(/C=C/C(=O)c2ccccc2)cc1[N+](=O)[O-],10µM*,-7.1%,?,4.0%,-4.4%,8.8%
Cc1ccc(C)c2nc3sc(C(=O)N4CCOCC4)c(N)c3cc12,-3.9%,-5.7%,-5.8%[2.34 µM],-7.5%[2.34 µM],9.8%,2.0%
COc1ccc(-c2nc3cnc(N4CCN(C)CC4)nc3n(Cc3ccc(F)cc3)c2=O)cc1,nt,nt,nt,nt,0.3%,nt
CCc1ccc(NC(=O)c2ccc(F)c(S(=O)(=O)NCc3ccc(Cl)c(Cl)c3)c2)cc1,13.5%,-0.5%,-20.8%,?,nt,-0.4%
CN(C)NC1=CC(=[N+]2CCCC2)CC(C)(C)C1,-1.0%,-1.7%,2.4%,6.4%,-13.9%,-4.8%
CC1C[N+](=C2C=C(N3CCOCC3)CC(C)(C)C2)CC(C)O1 (stereo unspecified),-12.8%,-1.8%,-6.4%,3.1%,25.1µM*,3.6%
O=C1/C(=C/Nc2cccc([N+](=O)[O-])c2)CCc2ccccc21,14.1µM*,-2.0%,?,9.1%,-9.2%,-16.5%
COC(=O)C1=C[C@@H](C(=O)OC)C2C3=C(C(=O)[C@]2(C)NC(=O)c2ccccc2)[C@H](C)n2c(=O)n(-c4ccccc4)c(=O)n2[C@@H]3C1 (stereo partly specified),nt,-4.2%,nt,nt,nt,1.5%
SMILES,Tau fibril ThT,TexasRed fluor,Tau fluor cs,Tau fibril FP,GoLoco inh red,TRb-SRC2 inh
Nc1nc(Cc2ccccc2)nc(Cc2ccccc2)c1-c1ccccc1,nt,nt,nt,nt,5.8%[14.2 µM],nt
Oc1c(N=Nc2ccccc2)sc2ccccc12,2.51µM*,-8.0%,-22.6%,3.8%,80.3%,6.4%
COc1cc(/C=C2\SC(=Nc3ccc(O)cc3)NC2=O)cc(OC)c1OC,nt,-3.6%,-10.8%,-2.2%,10.2%,4.7%
O=C1c2ccccc2C(=O)c2cc(S(=O)(=O)Nc3ccccc3)ccc21,22.4µM*,-3.6%,14.1µM*[quencher],?,3.3%,3.9%
O[C@@H]1[C@@H]2c3cc4c(cc3CN3CCC(=C[C@@H]1O)[C@H]23)OCO4,nt,-3.7%[53 µM],nt,nt,3.6%[21.6 µM],-3.6%[53 µM]
CN(/N=C/c1ccc([N+](=O)[O-])o1)c1ccccc1,7.08µM*,-6.0%,?,-11.5%,35.8%,-1.9%
O=C1/C(=C\c2ccc(O)cc2)SC(=S)N1/N=C/c1ccc(O)cc1,5.01µM*,-3.2%,?,0.5%,145.0%,5.5%
CCc1cccc2nc3c(c([Si](C)(C)C)c12)Cn1c-3cccc1=O,?,-3.6%,-12.0%,-2.4%,10.1%,-4.7%
Cc1[nH]n2c(=O)c3c(nc2c1-c1ccccc1)CCC3,-15.7%,0.5%,-5.1%,-10.9%,3.1%,1.0%
C=CCN(c1ccccc1OC)S(=O)(=O)c1cccc(C(=O)OCC(=O)c2c[nH]c3ccccc23)c1,5.3%,-1.0%,?,15.8µM*,-0.2%,7.5%

# Compound activity from PubChem BioAssay.
